This is an account of results in PubChem BioAssay (NCI).

The panel holds about 83,000 compounds, 20% with a hit somewhere; the sample as a whole holds those more often.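 Growth was measured after 48 h exposure to one concentration of compound in 96-well plates. Values under 10 count as active.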 A number with no mark means an inactive call. Activity calls are given as the source filed them.

Common to all, as to assay: NCI-60 one-dose screen, 48 h (100 = growth as untreated, 0 = no growth, -100 = all killed)
One test deals with SK-MEL-2 melanoma. The note with it: 10 µM unless noted.
In a further test the test system is EKVX NSCLC. The settings on record: 10 µM unless noted.
For the next test, the system named is SN12C renal. The note with it: 10 µM unless noted.
The test system of another test is UO-31 renal. The note with it: 10 µM unless noted.
Another test deals with TK-10 renal. The note with it: 10 µM unless noted.
In another test the test system is ACHN renal. The note with it: 10 µM unless noted.
Another test relates to A498 renal. The settings on record: 10 µM.
Another test relates to HL-60(TB) leukemia. The settings on record: 10 µM unless noted.
Another test has as its system CCRF-CEM leukemia. The settings on record: 10 µM unless noted.
The test system of the next test is MOLT-4 leukemia. The settings on record: 10 µM unless noted.
A further test has as its system SR leukemia. The note with it: 10 µM unless noted.
The next test has as its system RPMI-8226 leukemia. The note with it: 10 µM unless noted.
Another test deals with OVCAR-8 ovarian. The settings on record: 10 µM unless noted.
Another test relates to OVCAR-5 ovarian. The note with it: 10 µM unless noted.
The subject of another test is OVCAR-4 ovarian. The settings on record: 10 µM unless noted.
Another test has as its system SK-OV-3 ovarian. The settings on record: 10 µM unless noted.
For the next test, the system named is IGROV1 ovarian. The settings on record: 10 µM unless noted.
A further test deals with OVCAR-3 ovarian. The note with it: 10 µM unless noted.
Another test relates to HS 578T breast. The note with it: 10 µM unless noted.

Consider `CCOP(=O)(NC[C@H]1O[C@](O)(CO)[C@@H](O)[C@@H]1O)OCC`, for which the growth in the test on SK-MEL-2 melanoma was 98.4%; with EKVX NSCLC, 91.4%; in the test on SN12C renal, 100%; in the test with UO-31 renal, 69.9%; in the test with TK-10 renal it was 97.2%; with ACHN renal, 103%. For the same molecule, the growth in the test with A498 renal is 99.9%; in the test on HL-60(TB) leukemia it was 101%; in the test with CCRF-CEM leukemia it was 101%; with MOLT-4 leukemia, 95.9%; in the test on SR leukemia it was 97.1%; in the test with RPMI-8226 leukemia, 101%. Further, the growth with OVCAR-8 ovarian is 103%; with OVCAR-5 ovarian, 112%; in the test with OVCAR-4 ovarian it was 103%; in the test with SK-OV-3 ovarian, 87.6%; in the test on IGROV1 ovarian, 94.5%; in the test with OVCAR-3 ovarian, 103%. In addition, the growth in the test with HS 578T breast is 96.4%.

Consider `C/C=C(\C)C(=O)O[C@@H]1C(O)[C@H]2OC(COC(=O)CCC(=O)CCCCCC[C@H](CCCCC)O[C@@H]3OC(C)[C@H](OC(C)=O)C(O)[C@H]3O2)[C@H]1OC(=O)/C=C/c1ccccc1` (stereo partly drawn), for which the growth was -1.53% (active) with SK-MEL-2 melanoma; 24.1% in the test with EKVX NSCLC; 17.2% in the test with SN12C renal; 15% in the test with UO-31 renal; 11.7% in the test on TK-10 renal; 12% in the test with ACHN renal. Further, the growth in the test on A498 renal is 14.8%; with HL-60(TB) leukemia it was 17.8%; with CCRF-CEM leukemia, 24.2%; in the test on MOLT-4 leukemia, 37.7%; in the test with SR leukemia, -7.08% (active); in the test with RPMI-8226 leukemia, 2.87% (active). For the same molecule, the growth in the test with OVCAR-8 ovarian was 24%; in the test with OVCAR-5 ovarian, 49.2%; with OVCAR-4 ovarian, 18%; in the test with SK-OV-3 ovarian, 12.1%; in the test with IGROV1 ovarian, 27.3%; in the test on OVCAR-3 ovarian it was 15.4%. Further, the growth in the test on HS 578T breast is 28.7%.

For the molecule `CC(=O)O[C@H](C[C@H](C(C)C)N(C)C(=O)[C@@H](NC(=O)[C@H]1CCCCN1C)C(C)C)c1nc(C(=O)N[C@@H](Cc2ccccc2)C[C@H](C)C(=O)O)c(C(C)C)s1`, the growth is 23.6% in the test on SK-MEL-2 melanoma; 39.3% in the test with EKVX NSCLC; 16.6% in the test with SN12C renal; 41.5% in the test on UO-31 renal; 61.6% in the test on TK-10 renal; 27.3% in the test on ACHN renal. The growth in the test with A498 renal is -8.17% (active); in the test on HL-60(TB) leukemia, -41.4% (active); in the test on CCRF-CEM leukemia, 3.84% (active); in the test on MOLT-4 leukemia, 7.85% (active); in the test with SR leukemia, 7.04% (active); in the test with RPMI-8226 leukemia it was 17.4%. Also, the growth in the test with OVCAR-8 ovarian is 6.46% (active); in the test with OVCAR-5 ovarian it was 39.1%; in the test on OVCAR-4 ovarian it was 46.9%; with SK-OV-3 ovarian, 27%; in the test with IGROV1 ovarian, 20.6%; in the test with OVCAR-3 ovarian it was -28.1% (active). In addition, the growth with HS 578T breast was 17%.

On to `CCOC(=O)[C@@H](C)C[C@H](Cc1ccccc1)NC(=O)c1csc([C@@H](C[C@H](C(C)C)N(C)C(=O)[C@H](CCC(C)C)NC(=O)[C@H]2CCCCN2C)OC(C)=O)n1`, for which the growth with SK-MEL-2 melanoma was 28.1%; with EKVX NSCLC, 45.6%; in the test on SN12C renal it was 18.9%; in the test on UO-31 renal, 20.6%; in the test on TK-10 renal, -5.17% (active); with ACHN renal it was 9.24% (active). Further, the growth is -11.5% (active) with A498 renal; -32.3% (active) with HL-60(TB) leukemia; 9.03% (active) with CCRF-CEM leukemia; 10.3% in the test on MOLT-4 leukemia; 4.32% (active) in the test with SR leukemia; 12.6% with RPMI-8226 leukemia. For the same molecule, the growth is 18% in the test on OVCAR-8 ovarian; 28.2% in the test on OVCAR-5 ovarian; 48.2% in the test on OVCAR-4 ovarian; 2.1% (active) in the test with SK-OV-3 ovarian; 26.1% with IGROV1 ovarian; -1.34% (active) with OVCAR-3 ovarian. In addition, the growth in the test with HS 578T breast is 5.53% (active).

Consider `CC(=O)O[C@H](C[C@H](C(C)C)N(C)C(=O)[C@@H](NC(=O)[C@H]1CCCN1C)C(C)C)c1nc(C(=O)N[C@@H](Cc2ccccc2)C[C@H](C)C(=O)O)c(C)s1`, for which the growth is 36.5% in the test with SK-MEL-2 melanoma; 53.7% with EKVX NSCLC; 29.2% in the test on SN12C renal; 49.3% in the test on UO-31 renal; 42.4% in the test on TK-10 renal; 26.7% in the test on ACHN renal. The growth in the test with A498 renal is -2.65% (active); in the test on HL-60(TB) leukemia, -19.2% (active); in the test on CCRF-CEM leukemia, 8.48% (active); in the test with MOLT-4 leukemia it was 18.9%; in the test on SR leukemia, 8.27% (active); in the test with RPMI-8226 leukemia, 19.8%. For the same molecule, the growth in the test with OVCAR-8 ovarian is 17.9%; with OVCAR-5 ovarian it was 36.1%; in the test on OVCAR-4 ovarian it was 48.2%; in the test on SK-OV-3 ovarian it was 6.85% (active); with IGROV1 ovarian, 30.2%; in the test with OVCAR-3 ovarian, -22.9% (active). Further, the growth in the test on HS 578T breast was 23.8%.

For the molecule `COC(=O)[C@@H](NC(=O)c1cn(CCC2CCCCC2)c2ccccc12)C(C)(C)C`, the growth in the test with SK-MEL-2 melanoma is 78.1%; in the test on EKVX NSCLC, 58.6%; with SN12C renal, 65.7%; with UO-31 renal, 39.2%; in the test on TK-10 renal, 77.8%; in the test on ACHN renal, 59.5%. Also, the growth in the test on A498 renal was 84.2%; with HL-60(TB) leukemia, 60%; in the test on CCRF-CEM leukemia it was 72%; with MOLT-4 leukemia, 64.3%; with SR leukemia it was 61.3%; with RPMI-8226 leukemia, 64.9%. Moreover, the growth was 77.7% with OVCAR-8 ovarian; 82% with OVCAR-5 ovarian; 68.7% in the test on OVCAR-4 ovarian; 79.2% with SK-OV-3 ovarian; 62.3% in the test with IGROV1 ovarian; 77.4% in the test with OVCAR-3 ovarian. Also, in the test on HS 578T breast, the growth was 83.9%.

For the molecule `CCCCCCCCCCCCNC(c1ccccc1)C(O)c1ccccc1` (stereo not drawn), the growth with SK-MEL-2 melanoma is 92.8%; in the test on EKVX NSCLC it was 92.6%; in the test with SN12C renal, 68.5%; with UO-31 renal, 72%; with TK-10 renal, 98.8%; with ACHN renal it was 67.4%. For the same molecule, the growth was 116% in the test on A498 renal; 66.8% with HL-60(TB) leukemia; 63.1% in the test with CCRF-CEM leukemia; 61.7% in the test with MOLT-4 leukemia; -14.3% (active) in the test on SR leukemia; 18.3% with RPMI-8226 leukemia. Moreover, the growth with OVCAR-8 ovarian is 67.9%; with OVCAR-5 ovarian, 92.9%; with OVCAR-4 ovarian, 10.5%; in the test with SK-OV-3 ovarian it was 95.8%; in the test with IGROV1 ovarian, 53.7%; in the test with OVCAR-3 ovarian, 83.8%. For the same molecule, the growth in the test on HS 578T breast was 106%.
